Here are results for 59 compounds from PubChem BioAssay AID1745849 (National Center for Advancing Translational Sciences (NCATS), 2022).

Structures are written as SMILES. About 320 (15%) of roughly 2,100 compounds were called active. Roughly 52% stayed inconclusive and do not appear here. Calls come from the whole dose curve; as a rule, active = well fitted cell-killing curve with a large enough effect; inconclusive = small, poorly fitted or top-dose-only effect, or effect the other way; inactive = flat fitted curve, though single readings scatter. The list shows a part of the results. Entries that show only a call come without a potency.
Potency is the fitted concentration of half-maximal effect.

The nature of this experiment: Viability Counterscreen for CMV-Luciferase Assay of Inhibitors of ATXN expression. Note: nearly all actives have a fitted effect of over 55% in size. Particulars: HEK-293 CMV-luciferase cells viability, protease fluorescence, 24 h. The text has this: PI: Daniel Scoles Ph.D. University of Utah School of Medicine, Salt Lake City, Utah MLPCN Grant: NS073009 Spinocerebellar ataxia type 2 (SCA2) is a multisystem neurodegenerative disease caused by a dominantly acting mutation leading to expansion of a polyQ domain in the ataxin-2 protein (ATXN2). SCA2 patients develop progressive ataxia and later lose function in other neuronal systems. Prominent parkinsonian signs develop in some patients. Like many neurodegenerative disorders, no symptomatic or disease-modifying treatments are known. The primary objective of the proposed research is to identify compounds inhibiting ATXN2 expression and to test them for efficacy in SCA2 mouse models. We have developed a cell-based assay paired with an in vivo mouse model using identical luciferase expression constructs. This approach takes advantage of an ATXN2-luciferase transgene, with the luciferase gene flanked by the upstream and downstream portions of the ATXN2 gene. Here we describe a 5-7 dose quantitative high thoroughput screen (qHTS) for compounds lowering ATXN2 expression. We screened the NIH Molecular Libraries Small Molecule Repository (MLSMR) and NCGC's mechanistically annotated (MIPE) and drug repurposing (NPC) collections of compounds for lowering expression of an ATXN2-luciferase reporter in HEK-293 cells. The assay is a multiplexed cell viability assay to ensure target reduction in the absence of cytotoxicity. Secondary qHTS assays included a CMV-luciferase reporter expressed in HEK-293 cells as well as a biochemical assay using recombinant luciferase to detect inhibitors of the reporter enzyme. Compounds that inhibit ATXN2 expression but is not cytotoxic were selected for confirmatory and secondary screens.
PROTOCOL TABLE (as described by Inglese J, Shamu CE and Guy RK. 2007) SEQUENCE No. (e.g., 1, 2, 3, etc.); […] (e.g., Cells, Incubation, Reagent, etc.); VALUE; DESCRIPTION. 1; Cells; 4 uL; white, solid bottom, 1536-well Greiner assay plate. 2; Incubation; 2 hr; 37 degree C in 5% humidified CO2. 3; Compounds; 23 nL; Kalypsis pintool (Wako USA) equipped with a 1536-well pin head. 4; Incubation; 24 hr; 37 degree C in 5% humidfified CO2. 5; Reagent; 1 uL; Gly-Phe-7-Amino-4-trifluoromethylcoumarin. 6; Incubation; 30 min; 37 degree C in 5% humidfified CO2. 7; Detection; Fluorescence; Viewlux plate reader (PerkinElmer). 8; Reagent; 3 uL; SteadyGlo luciferase solution (Promega). 9; Incubation; 5 min; room temperature. 10; Detection; Luminescence; ViewLux plate reader (PerkinElmer). NOTES (numbers refer to Sequence numbers above) 1. HEK-293 cells expressing CMV-luciferase reporter (designated as SC cells) were suspended in phenol-red free DMEM and dispensed in assay plates using a Multidrop Combi dispenser (Thermo Fisher Scientific). 2. Assay plates were incubated. Evaporation was prevented by covering assay plates with metal lids containing holes to allow gas diffusion. 3. Compounds were added in a dose response manner with the final concentrations of 57, 11.4, 2.28, 0.46, 0.091, 0.018, 0.0037 uM. Vehicle-only plates, with DMSO being pin-transferred to columns 5-48, were inserted uniformly at the beginning and the end of each library to monitor and record any shifts in assay performance. 5. 125 uM Gly-Phe-7-Amino-4-trifluoromethylcoumarin (MP Biomedicals) working concentration was used at a final concentration of 25 uM. 7. To assess cell viability; the assay plates were read using the ViewLux high-throughput CCD imager (PerkinElmer), wherein single end-point fluorescence measurement was acquired (excitation 405/10; emission 540/25 nm). 8. Detection reagent SteadyGlo Luciferase (Promega) was added to the assay plate. 10. Luminescence is then measured on the ViewLux imager equipped with a clear emission filter using a 2 sec exposure. […]
In general terms: A counterscreen serves to expose hits that act by an unwanted route or on another target.
As for `NS(=O)(=O)c1ccc(N2N=C(c3ccccc3)CC2c2cccc(Cl)c2)cc1` (centres undefined), the Potency result is “inactive”.

For the compound `N=c1n(CCN2CCCCC2)c2ccccc2n1CC(O)c1ccc(Cl)c(Cl)c1` (centres undefined), the Potency was 20 µM (active).

On to `CC1CCCN(S(=O)(=O)c2ccc(C(=O)Nc3nnc(-c4ccccc4Cl)o3)cc2)C1` (centres undefined), for which the Potency entry was “inactive”.

`Nc1ncn([C@@H]2O[C@H](CO)[C@@H](O)[C@H]2O)c(=O)n1`: the Potency is 6.31 µM (active).

Turning to `CC1(C)Cc2c(ccc3ccccc23)C2=C(C(=O)N3CCCC3)C(=O)C(=O)N21`, the Potency result is “inactive”.

On to `COc1ccc(N2C3=C(CC4=C2CC(C)(C)CC4=O)C(=O)CC(C)(C)C3)cc1`, for which the Potency entry is “inactive”.

Take `O=C(N/N=C\c1cc(Br)ccc1O)c1ccc(S(=O)(=O)N2CCCCC2)cc1`: the Potency result is “inactive”.

With `O=C(CSc1nnc(-c2ccccc2)o1)Nc1ccccc1F`, the Potency result was “inactive”.

As to `CC(C)C(=O)NC(c1ccccc1)c1cc([N+](=O)[O-])c2cccnc2c1O` (centres undefined), the Potency was 20 µM (active).

For `Cn1cc(SCC(=O)Nc2nc3ccccc3s2)c2ccccc21`, the Potency entry was “inactive”.

For `CCCCC(=O)NC(c1ccco1)c1cc(Cl)c2cccnc2c1O` (centres undefined), the Potency result was “inactive”.

`CC1(C)Cc2ccccc2C2=NNC(=O)C2=N1`: the Potency was 25.1 µM (active).

Take `Cc1cc(C(=O)CN2C(=O)c3ccccc3S2(=O)=O)c(C)n1C(C)C`: the Potency entry is “inactive”.

Turning to `Cc1cc(NC(=O)CSc2nccn2-c2cccc(C)c2C)no1`, the Potency entry was “inactive”.

`O=C(CSc1n[nH]c(-c2ccccn2)n1)Nc1cccc(Cl)c1`: the Potency is 10 µM (active).

For the compound `COc1ccc(O)c(/C=N/NC(=O)c2ccc(N3CCCC3=O)cc2)c1`, the Potency result is “inactive”.

On to `CN(C)c1ccc(C(=O)N/N=C/c2cc(Br)cc(Br)c2O)cc1`, for which the Potency entry was “inactive”.

For the compound `CC(C)=CCc1c(O)cc2oc3c(CC=C(C)C)c(O)c(O)c(CC=C(C)C)c3c(=O)c2c1O`, the Potency result was “inactive”.

For `CC(NC1=CC(=O)c2cccnc2C1=O)C(O)c1ccccc1` (centres undefined), the Potency is 17.8 µM (active).

As to `O=C(Nc1ccc(Cl)cc1)Nc1nc(-c2sccc2Br)cs1`, the Potency is 10 µM (active).

In the case of `O=C(CCCN1CCc2[nH]c3ccc(F)cc3c2C1)c1ccc(F)cc1`, the Potency result was “inactive”.

As for `Nc1ccc(Oc2ccccc2-c2ccccc2)cc1`, the Potency entry was “inactive”.

Consider `Cc1nn(C)c(C)c1NC(=O)CSc1nc(Cc2ccccc2)nc2c1cnn2-c1ccccc1`, for which the Potency entry was “inactive”.

For the compound `Cc1ccnc(NC(=O)C2CCN(S(=O)(=O)c3c(C)c(C)cc(C)c3C)CC2)c1`, the Potency was 15.8 µM (active).

In the case of `O=[N+]([O-])c1ccc(NC(c2ccccc2)c2ccc3cccnc3c2O)cc1` (centres undefined), the Potency is 11.2 µM (active).

Consider `CN(CC(=O)Nc1cccc(F)c1)CC(=O)Nc1cccc2ccccc12`, for which the Potency result was “inactive”.

As for `CCN(CC)S(=O)(=O)c1ccc(N/N=C/c2cc(OC)ccc2O)nc1`, the Potency entry was “inactive”.

For the compound `COc1ccc(Nc2oc(COc3ccccc3OC)nc2C#N)cc1`, the Potency result was “inactive”.

For the compound `COc1cc(OC)cc(-c2cc3nc(C)c(CCC(=O)O)c(C)n3n2)c1`, the Potency entry is “inactive”.

For `Fc1ccc(Nc2nnc(C(F)(F)F)s2)cc1Cl`, the Potency was 28.2 µM (active).

For the compound `COc1ccc(C(=O)Nc2nc(-c3ccc(S(=O)(=O)N4CCOCC4)cc3)cs2)cc1`, the Potency entry was “inactive”.

For `OC(c1cc(F)cc(Cl)c1)c1ncc(-c2cccc(C(F)(F)F)c2)[nH]1` (centres undefined), the Potency result is “inactive”.

With `CC(C)(C)c1ccc(NC(=O)N2CCCN(c3c(Cl)cncc3Cl)CC2)cc1`, the Potency entry was “inactive”.

Turning to `Cn1c(/C=C/c2ccc(Cl)cc2Cl)c([N+](=O)[O-])c(=O)n(C)c1=O`, the Potency was 10 µM (active).

`COc1cccc(C2CC(c3c(-c4ccccc4)c4cc(Cl)ccc4[nH]c3=O)=NN2S(C)(=O)=O)c1OC` (centres undefined): the Potency entry was “inactive”.

As for `Cc1ccc(OCCn2cc(/C=N/NC(=O)c3ccncc3)c3ccccc32)cc1`, the Potency entry is “inactive”.

Consider `CCC(=O)NC(c1ccc(C)cc1)c1cc([N+](=O)[O-])c2cccnc2c1O` (centres undefined), for which the Potency was 15.8 µM (active).

Turning to `CC(=O)c1cccc(NC(=O)C2Cc3c(-c4cccc(C(C)=O)c4)ccnc3O2)c1` (centres undefined), the Potency entry was “inactive”.

Turning to `COC(=O)C(Cc1ccc(O)cc1)NC(=O)C(C)Oc1ccccc1` (centres undefined), the Potency entry is “inactive”.

With `C=CCc1cccc(/C=N/NC(=O)CNc2ccccc2)c1O`, the Potency result was “inactive”.

Regarding `Cn1c2c(c(=O)[nH]c1=O)C(c1cccc(O)c1)C1=C(N2)c2ccccc2C1=O` (centres undefined), the Potency was 11.2 µM (active).

Take `C=CCn1c(C)c(/C=C/c2cc[n+](C)cc2)c2ccccc21`: the Potency result is “inactive”.

With `O=C(N/N=C/c1cc(Cl)ccc1O)c1cccnc1`, the Potency result is “inactive”.

On to `c1ccc(-c2cc3c(N4CCN(c5ccccc5)CC4)ncnc3s2)cc1`, for which the Potency result is “inactive”.

`CCN(CC)c1nc(-c2ccccn2)nc(-c2ccccc2)c1C#N`: the Potency is 5.62 µM (active).

With `CC(C)NC1CCC(Nc2ccnc3cc(Cl)ccc23)CC1` (centres undefined), the Potency is 15.8 µM (active).

Take `CCCN(CCC)S(=O)(=O)c1ccc(C(=O)Nc2nnc(-c3cc(OC)cc(OC)c3)o2)cc1`: the Potency was 7.08 µM (active).

As to `Cc1onc(-c2c(F)cccc2Cl)c1C(=O)Nc1nnc(C(F)(F)F)s1`, the Potency result was “inactive”.

Regarding `Cc1ccccc1N=Nc1ccc(O)c2ncccc12`, the Potency was 7.94 µM (active).

Take `CCCc1cnc(NCCNCC(O)COc2ccc(Cl)c(Cl)c2)nc1` (centres undefined): the Potency was 28.2 µM (active).

Regarding `COc1cccc(/C=N/NC(=O)c2cc(-c3ccccn3)nc3ccccc23)c1O`, the Potency was 2.82 µM (active).

Turning to `CCc1cc(-c2nnn(CCC3COCCO3)c2CC)ccc1-c1cn(CCc2c[nH]c3ccccc23)nn1` (centres undefined), the Potency result is “inactive”.

`O=C(CN1C(=O)c2ccccc2S1(=O)=O)N1CCc2ccccc21`: the Potency entry was “inactive”.

`Cc1ccc2nc(-c3ccccc3)nn2c1`: the Potency entry was “inactive”.

As for `N#Cc1c(N)n(C2OC(CO)C(O)C2O)c2ncnc(N)c12` (centres undefined), the Potency was 1.41 µM (active).

As for `O=C(c1c(F)cccc1F)N1CCCC(c2nc(-c3ccc(Cl)cc3)no2)C1` (centres undefined), the Potency entry is “inactive”.

In the case of `CN(c1ccc(OCC(=O)N2CCN(c3ccc(F)cc3)CC2)cc1)S(=O)(=O)c1cccs1`, the Potency entry was “inactive”.

Consider `Cc1ccc(C(=O)CN2C(=O)c3ccccc3S2(=O)=O)cc1`, for which the Potency entry is “inactive”.

`Cc1cccc(/C=C/C(=O)c2ccc([N+](=O)[O-])o2)c1`: the Potency is 3.16 µM (active).
